Screening results from PubChem.
CSC inhib = blocks cancer stem cells; 300,000 compounds, 1.1% hits; inhibition, % at 7.5 µM; cancer stem cell-like cells viability, luminescence; in the data active = inhibition above about 75%; tested in HMLE shEcad cells
697 NFkB inh = lowers PMA/ionomycin-induced NF-kB signal in 697 B cells; 330,000 compounds, 0.33% hits; inhibition, % at 4 µM; 697 B-cell NF-kB luciferase reporter, 16 h; in the data active = inhibition above about 35%
Jurkat NFkB inh = lowers PMA/ionomycin-induced NF-kB signal in Jurkat cells. 330,000 compounds, 0.53% hits. inhibition, % at 4 µM. AID 435003. PMA/ionomycin-induced NF-kB luciferase reporter, luminescence; in the data active = inhibition above about 50%
Gli-Sufu antag = blocks Gli-Sufu signaling in a luciferase reporter; Sufu-KO-LIGHT fibroblasts, Gli luciferase reporter luminescence; inhibition, % at 5 µM; 340,000 compounds, 0.74% hits;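 active = inhibition above about 55%, limit read from the data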;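 also: 0% = DMSO-treated cells and 100% = wells with medium but no cells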
Mdm2-MdmX inh = disrupts the human Mdm2-MdmX interaction | SaOS-2 split-luciferase Mdm2/MdmX complementation, luminescence | 330,000 compounds, 3% hits | O15151+Q00987 | inhibition, % at 8 µM;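 active = inhibition of at least 50% at 8 µM in the primary screen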
Beta apoptosis = beta cell apoptosis inhibition. protection from apoptosis, % (no concentration beside the values). 300,000 compounds, 0.8% hits. INS-1E cytokine-induced death, ATP luminescence, 48 h; percent of positive-control rescue, neutral wells zero;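 active = Every replicate reaches about 75%, or at least half do and their mean reaches it too, limit read from the data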;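 also: 0% = cytokine-treated negative control wells and 100% = positive control rescue; higher means more ATP so stronger rescue from cytokine killing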
Mdm2-MdmX conf = human Mdm2/MdmX binding inhibition, confirmed. shares compounds with Mdm2-MdmX inh. luminescent assay. inhibition, % at 8 µM. 10,000 compounds, 55% hits. AID 489028; in the data active = inhibition above about 40%
FLuc counter = full-length luciferase inhibition in Mdm2/MdmX counter-screen; 6,200 compounds, 77% hits; inhibition, % at 8 µM; AID 504607; SaOS-2 full-length luciferase counterscreen, luminescence; shares compounds with Mdm2-MdmX inh;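 active = mean inhibition at 8 µM reaching about 37%, which flags the compound as non-specific, limit read from the data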;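 also: p53-null SaOS-2 cells with luciferase driven by a doxycycline-inducible promoter; compound on cells about two nights before reading with doxycycline added after day one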
* hit, by the source's call; · = no result given. The list is not random: actives were taken first. Their share in the collection is about 4.5%.

SMILES | CSC inhib | 697 NFkB inh | Jurkat NFkB inh | Gli-Sufu antag | Mdm2-MdmX inh | Beta apoptosis | Mdm2-MdmX conf | FLuc counter
COc1ccc(NC(=O)C2CC(=O)N/C(=N/N=C/c3ccccc3)S2)cc1 (stereo not drawn) | -11 | -6 | 9 | -6 | 79* | -8 | 59* | 91*
Cc1ccc(-c2cc(C(=O)Nc3cc(C)ccc3O)no2)cc1 | 15 | · | · | -17 | · | -2 | · | ·
CC(=O)Nc1ccc(-c2cc(-c3ccccc3)nc(-c3ccccc3)n2)cc1 | -9 | -37 | 0 | 1 | 56* | 10 | 47* | 92*
Nc1c(C(=O)NC2CCCC2)c2nc3ccccc3nc2n1/N=C/c1ccco1 | -2 | 8 | 9 | 2 | 73* | -8 | 9 | ·
COC(=O)c1cc2cc(Cl)ccc2nc1SC | -8 | -7 | 4 | -23 | 19 | -1 | · | ·
COCc1nnc(NC(=O)C2CC(=O)N(c3ccc(C)c(Cl)c3)C2)s1 (stereo not drawn) | -17 | -11 | 11 | -3 | -9 | · | · | ·
COCCN(C(=O)c1cc(Cl)ccn1)c1c(N)n(Cc2ccccc2)c(=O)[nH]c1=O | · | -3 | -4 | -7 | 9 | · | · | ·
CC(=O)Nc1cc2c(cc1NC(=O)Cn1nc(-c3ccc(F)cc3)ccc1=O)OCCO2 | 5 | 16 | 8 | -13 | -10 | -1 | · | ·
Cc1cccc(NC(=O)CS(=O)CC(=O)Nc2cnc3ccccc3c2)c1C (stereo not drawn) | -8 | 1 | 4 | -13 | 6 | · | · | ·
Cc1ccc2c(c1)c(/C=C/c1cc[n+](C)cc1)c(C)n2C | 7 | -3 | 46 | 57* | 83* | 90* | 59* | 49*
CCn1c(SCC(=O)Nc2nc(-c3ccccc3)cs2)nc2c1c(=O)n(C)c(=O)n2C | -4 | -21 | 0 | -2 | 64* | 3 | 8 | ·
COc1ccc(-c2ccc(SCC(=O)N3CCN(c4ccccc4)CC3)nn2)cc1 | -7 | -33 | 9 | 1 | 52* | -2 | 10 | ·
CC(=O)N1CCN(S(=O)(=O)c2cccc(C(=O)NNC(=O)c3ccc(Br)cc3)c2)CC1 | · | · | · | 10 | · | · | · | ·
Cc1cc2cc(C#N)c(SCC(=O)Nc3nonc3C)nc2cc1C | · | -5 | -37 | -36 | 69* | 1 | 29 | ·
COc1ccc(C=O)cc1COc1ccc([N+](=O)[O-])c(C)c1 | -15 | 24 | 45 | -1 | 30 | -1 | · | ·
CC(=O)N1N=C(c2cccc(Cl)c2)OC1c1cccc([N+](=O)[O-])c1 (stereo not drawn) | 6 | -40 | -17 | 2 | 65* | 5 | -15 | ·
CCOc1ccc(CN(C)C(=O)CN2C(=O)NC(c3ccccc3)(c3ccccc3)C2=O)cc1 | · | 10 | 7 | -22 | 13 | · | · | ·
COc1ccc(CCC(=O)OC(C)C(=O)c2ccc(C)cc2)cc1 (stereo not drawn) | -10 | -29 | -9 | 0 | 67* | -1 | -3 | ·
CCCCC(=O)NC(c1ccccc1OC)c1ccc2cccnc2c1O (stereo not drawn) | 138* | -11 | 42 | 48 | 87* | 96* | 83* | 52*
COc1cccc(C(=O)Nc2ncc3c(n2)CC(c2ccc(OC)cc2OC)CC3=O)c1 (stereo not drawn) | · | -33 | 49 | -8 | 59* | 0 | 51* | 57*
COCCCN1C(=O)c2ccc(C(=O)NCCc3ccccc3)cc2C1=O | -9 | -121 | -17 | -21 | -11 | -10 | · | ·
COc1ccc(NC(=O)c2ccc3c(c2)NC(=O)CS3)cc1S(=O)(=O)Nc1ccc(Br)cc1 | 80* | -8 | -5 | -3 | 69* | 10 | 77* | 44*
CN(C)CCn1cnc2c(c1=N)C(c1ccccc1)c1ccc3ccccc3c1O2 (stereo not drawn) | 14 | -19 | 18 | 15 | 98* | 21 | 71* | 40*
O=C(NCc1cccnc1)NC1(C(F)(F)F)Oc2ccc(Cl)cc2O1 (stereo not drawn) | 52 | -85 | 29 | 10 | -22 | 2 | · | ·
Cc1ccc(CNC(=O)CC(C)S(=O)(=O)c2ccc3c(c2)NC(=O)C(C)S3)cc1 (stereo not drawn) | -2 | 6 | 15 | 26 | -12 | 4 | · | ·
SMILES | CSC inhib | 697 NFkB inh | Jurkat NFkB inh | Gli-Sufu antag | Mdm2-MdmX inh | Beta apoptosis | Mdm2-MdmX conf | FLuc counter
CCc1ccc2[nH]c3nc(SCc4nnc(-c5ccccc5)o4)nnc3c2c1 | 4 | -26 | 18 | -1 | 56* | 10 | -6 | ·
COCCn1c(=NC(=O)c2ccc(S(=O)(=O)N3CCc4ccccc4C3)cc2)sc2cc(OC)ccc21 | · | 4 | 3 | 7 | 69* | -2 | 14 | ·
COc1ccc(CCn2c(C)cc(C(=O)CSc3nnnn3-c3ccccc3)c2C)cc1OC | -6 | 22 | 5 | 15 | 59* | · | 7 | ·
CCCCN(C(=O)CC1CCCC1)c1c(N)n(CC(C)C)c(=O)[nH]c1=O | -4 | -11 | 6 | -12 | 7 | -7 | · | ·
Cc1ccc(S(=O)(=O)c2nnn3c2nc(NCCCN2CCCC2=O)c2ccccc23)cc1C | -6 | -1 | 8 | -16 | 34 | 9 | · | ·
Cc1ccc(C)c(S(=O)(=O)N2CCN(C(=O)c3cccn3C)CC2)c1 | -1 | -15 | 0 | -4 | 22 | · | · | ·
CCOc1ccc(/C=C/[N+](=O)[O-])c2ccccc12 | 61 | 18 | -1 | 6 | 47 | 6 | · | ·
Cc1cccc(NC(=O)c2ccc(C(=O)Nc3cccc(C)c3)nc2)c1 | 60 | -26 | 19 | 13 | 56* | 1 | 52* | 56*
COc1ccc(CC(=O)Nc2cccnc2)cc1 | -22 | 7 | 2 | 21 | 3 | 5 | · | ·
O=C(N/N=C/c1cc(Br)ccc1O)c1cccc(N2CCCC2=O)c1 | 36 | -38 | 14 | 41 | 54* | 56 | 65* | 31
COc1ccc(-c2nn(C)c(=O)c3ccccc23)cc1NC(=O)Cn1nc(C)c2ccccc2c1=O | -9 | -11 | -8 | 42 | 57* | 5 | 22 | ·
Cc1c(N=C2N=C(NC(=O)c3ccc(F)cc3)c3ccccc32)c(=O)n(-c2ccccc2)n1C | 14 | -13 | -1 | 0 | 81* | -1 | 7 | ·
CC(=O)Nc1ccc(C(=O)c2ccccc2)cc1 | -13 | 12 | -12 | 10 | 21 | -5 | · | ·
Cn1nnnc1Sc1ncnc2scc(-c3cccc4c3sc3ccccc34)c12 | 111* | -114 | -14 | 31 | 100* | 3 | 67* | 48*
Cc1ccc2cccc(NC(=O)c3ccc(Br)o3)c2n1 | · | 22 | 5 | -32 | 61* | 0 | 63* | 55*
COC(=O)C1=C(C)N(Cc2ccccc2)C(=NCCCCO)N[C@H]1c1cccc(C(F)(F)F)c1 | 1 | 5 | -6 | 6 | 52* | -4 | 34 | ·
